Results as given in PubChem BioAssay.
The source made the active and inactive calls.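 How the source made its calls, unless noted: active means visually confirmed hit in the image check and inhibition above 20%; inconclusive means visually confirmed hit but inhibition not above 20%; inactive means no visual hit in the image check.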

Experiments:
[1] = inhibitors of TNFa-induced NFkB p65 translocation, primary screen, imaging, HUVEC, MLSMR starter and 10KST1 sets (AID 438;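 active means inhibition above 20% together with a positive visual image hit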;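 further: compound added about 3h40 before a 20 min TNFalpha stimulation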;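 on inhibition: signal is the nuclear over cytoplasmic p65 intensity ratio per well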); conditions: HUVEC TNFa-induced p65 nuclear translocation; cell count: measured here: nuclei count (cytotoxicity indicator), at 2.08 µM; inhibition: at 2 µM, stronger effect = higher value, 0% TNFa-plus-vehicle, 100% no-TNFa wells
[2] = inhibitors of mutant huntingtin aggregation, primary screen, imaging, exon1htt(103Q)mCFP cells, high-content imaging (AID 483;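 active means visual image review flags a hit and inhibition of aggregation exceeds 20%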;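 further: compound exposure lasted 3 days before fixation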;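 on nuclei count: percent of the per-plate median nuclei count of sample wells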); conditions: exon1htt(103Q)mCFP cell line, aggregate imaging, at 2 µM; inhibition of aggregation: stronger effect = higher value; nuclei count: measured here: cell count, toxicity
[3] = inhibitors of E-selectin induction by TNFa, primary screen, imaging, HUVEC, immunofluorescence, MLSMR starter and 10KST1 sets (AID 487); conditions: HUVEC TNFalpha-induced E-selectin immunofluorescence imaging, at 2 µM; inhibition: stronger effect = higher value; nuclei count: measured here: cell number, toxicity;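 on inhibition: signal is fraction of cell area covered by stained E-selectin grains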;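 on nuclei count: 100% = median nuclei count of all wells on the same plate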
[4] = biological target: Voltage-gated potassium channel subunit beta-2 (Rattus norvegicus) (UniProt P62483); test: KvBeta enzyme negative modulators, primary screen, biochemical, NADPH fluorescence (AID 622;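 active means fluorescence slope higher than the sample average by over 3 SD, cut at about -0.22 in these data, passing the limit was not always enough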;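 further: slope of raw intensity against log time taken from 70 to 1610 s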); conditions: recombinant KvBeta, 4-cyanobenzaldehyde reduction, at 10 µM, stronger effect = higher value
Sequence of Voltage-gated potassium channel subunit beta-2 (Rattus norvegicus) (P62483 whole entry, looked up): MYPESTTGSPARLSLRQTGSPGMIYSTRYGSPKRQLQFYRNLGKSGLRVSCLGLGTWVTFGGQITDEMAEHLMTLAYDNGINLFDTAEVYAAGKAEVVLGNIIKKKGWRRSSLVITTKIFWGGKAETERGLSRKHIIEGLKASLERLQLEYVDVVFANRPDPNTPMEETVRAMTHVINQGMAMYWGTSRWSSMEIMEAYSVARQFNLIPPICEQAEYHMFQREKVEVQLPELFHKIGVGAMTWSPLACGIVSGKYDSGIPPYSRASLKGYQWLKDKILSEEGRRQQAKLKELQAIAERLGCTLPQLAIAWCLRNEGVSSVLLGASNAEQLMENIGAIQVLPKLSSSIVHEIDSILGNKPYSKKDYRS

[5] = biological target: Voltage-gated potassium channel subunit beta-2 (Rattus norvegicus) (UniProt P62483); test: KvBeta positive modulators, primary screen, biochemical, NADPH fluorescence (AID 623;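 active means NADPH fluorescence slope more negative than the mean of all samples by about 3 SD, 99.7% confidence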;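 further: fluorescence intensity change per second fitted from 20 to 320 s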); conditions: Recombinant KvBeta, NADPH fluorescence decrease slope, 10 min; at 10 µM; stronger effect = lower value
[6] = biological target: Alpha-2C adrenergic receptor (Homo sapiens) (UniProt P18825); test: modulators of alpha2C/GIRK thallium flux, primary screen, cell-based, HEK293 alpha2C/GIRK1/2 (AID 624;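 active means fluorescence slope after compound addition differing from the mean of all screened samples at 99.7% confidence, in either direction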;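 further: slope of fluorescence ratio to pre-addition baseline per second over 15 to 24 s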); conditions: thallium flux BTC fluorescence, at 10 µM, actives lie on both sides
Sequence of Alpha-2C adrenergic receptor (Homo sapiens) (P18825 whole entry, looked up): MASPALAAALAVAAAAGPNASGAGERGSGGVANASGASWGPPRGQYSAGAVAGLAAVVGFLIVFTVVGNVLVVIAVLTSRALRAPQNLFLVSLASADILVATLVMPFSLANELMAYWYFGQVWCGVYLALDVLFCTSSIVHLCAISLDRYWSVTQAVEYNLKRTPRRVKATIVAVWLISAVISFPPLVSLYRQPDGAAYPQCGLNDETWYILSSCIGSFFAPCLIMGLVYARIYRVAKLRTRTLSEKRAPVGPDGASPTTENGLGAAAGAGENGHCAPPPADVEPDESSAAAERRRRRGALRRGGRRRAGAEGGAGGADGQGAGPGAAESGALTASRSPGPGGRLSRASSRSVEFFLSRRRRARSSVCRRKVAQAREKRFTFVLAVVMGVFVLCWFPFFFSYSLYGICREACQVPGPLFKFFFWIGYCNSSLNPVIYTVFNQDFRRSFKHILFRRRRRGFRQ

[7] = inhibitors of Sendai virus-induced IRF3 signaling, primary screen, TLR/RLR signaling modifier project, cell-based, Sendai virus stimulus, luciferase, 10K MLSCN set (AID 602276;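 active means inhibition at or above 50% at 10 µM; inactive means inhibition below 50%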;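 further: firefly luciferase from ISG56 promoter only with Renilla not read in this screen; 0% = Sendai virus plus DMSO and 100% = medium plus DMSO without virus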); conditions: HEK293 RL24 IRF3 luciferase reporter, at 10 µM, stronger effect = higher value
[8] = inhibitors of poly I:C-induced TLR3 signaling, primary screen, cell-based, poly I:C stimulus, luciferase, 10K MLSCN set (AID 602277;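 active means inhibition of the reporter signal at or above 50%; inactive means inhibition below 50%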); conditions: HEK293-TLR3 RL24 IRF3 luciferase reporter, at 10 µM, stronger effect = higher value

SMILES	cell count [1]	inhibition [1]	inhibition of aggregation [2]	nuclei count [2] [%]	inhibition [3]	nuclei count [3] [%]	fluorescence slope [4]	NADPH fluorescence slope [5]	slope [6]	inhibition [7]	inhibition [8]
O=C1CN(C(=O)COC(=O)C23CC4CC(CC(O)(C4)C2)C3)c2ccccc2N1	649	1.4% (inactive)	8% (inactive)	106	-44.5% (inactive)	102	-0.597 (inactive)	-3.1e-05 (inactive)	0.00543 (inactive)	8.83% (inactive)	27.8% (inactive)
COc1ccc(N(CC(=O)N2CCCCC2)S(=O)(=O)c2ccccc2)c(OC)c1	622	-7.8% (inactive)	-4.8% (inactive)	104	-218% (inactive)	132	-0.278 (inactive)	-7.4e-06 (inactive)	0.00613 (inactive)	12% (inactive)	26.9% (inactive)
Cc1cc(C)n(C(=O)CCCCCC(=O)n2nc(C)cc2C)n1	440	5.5% (inactive)	1.5% (inactive)	116	-195% (inactive)	116	-0.524 (inactive)	8.7e-06 (inactive)	0.0053 (inactive)	18.5% (inactive)	26.3% (inactive)
COc1ccc(NC(=O)CC2Oc3ccccc3NC2=O)cc1 (stereo not drawn)	560	8.3% (inactive)	-0.3% (inactive)	92.4	-48.1% (inactive)	122	-0.556 (inactive)	-3.2e-05 (inactive)	0.00626 (inactive)	4.81% (inactive)	31.8% (inactive)
Cc1[nH]nc2c1C(C1CC=CCC1)C(C#N)=C(N)O2 (stereo not drawn)	424	6.7% (inactive)	-6.7% (inactive)	99.5	-127% (inactive)	117	-0.459 (inactive)	8.5e-06 (inactive)	0.00356 (inactive)	-0.754% (inactive)	40.2% (inactive)
O=S(=O)(Cc1ccccc1)N1CCN(Cc2ccccc2)CC1	386	4.8% (inactive)	12.7% (inactive)	103	-74.1% (inactive)	117	-0.46 (inactive)	4.9e-05 (inactive)	0.00741 (inactive)	-12% (inactive)	-7.67% (inactive)
COc1ccc(OC)c(S(=O)(=O)Nc2ccc(O)c3ccccc23)c1	382	-10.1% (inactive)	-0.8% (inactive)	93	-13.9% (inactive)	114	-0.416 (inactive)	-6.5e-05 (inactive)	0.00306 (inactive)	14.9% (inactive)	53.2% (active)
O=C(Nc1ccc2c(c1)OCO2)C(c1ccccc1)N1CCC2(CC1)OCCO2 (stereo not drawn)	649	2% (inactive)	-13.5% (inactive)	107	23.5% (inactive)	115	-0.51 (inactive)	3.6e-05 (inactive)	0.00477 (inactive)	-14.7% (inactive)	1% (inactive)
CCn1c(-c2cc(Br)ccc2O)n[nH]c1=S	623	-3.8% (inactive)	-0.9% (inactive)	112	-27.4% (inactive)	83.3	-0.59 (inactive)	-3.5e-05 (inactive)	0.00762 (inactive)	8.59% (inactive)	9.74% (inactive)
COc1ccc(C)cc1NC(=O)CN1CCN(S(=O)(=O)c2ccc(Cl)cc2)CC1	409	-1.5% (inactive)	4.2% (inactive)	104	-76.7% (inactive)	98.9	-0.41 (inactive)	-3e-05 (inactive)	0.0018 (inactive)	5.97% (inactive)	15.6% (inactive)
O=C(c1csc2ccccc12)N1CCCCCC1	359	5.6% (inactive)	13.8% (inactive)	100	-16.8% (inactive)	106	-0.512 (inactive)	8.9e-06 (inactive)	0.0038 (inactive)	7.71% (inactive)	5.9% (inactive)
Cc1cc(C)n2c(SCC(=O)Nc3cc(C)on3)nnc2n1	335	-14.1% (inactive)	2.1% (inactive)	71.2	3.6% (inactive)	100	-0.555 (inactive)	-2.2e-05 (inactive)	0.00561 (inactive)	11% (inactive)	22.4% (inactive)
CCC(C)(C)n1nnnc1C(c1ccc(OC)c(OC)c1)N1CCN(c2ccccc2)CC1 (stereo not drawn)	252	10.9% (inactive)	0.9% (inactive)	80.9	1.7% (inactive)	94.4	-0.473 (inactive)	-0.000151 (inactive)	0.0062 (inactive)	18.8% (inactive)	39.6% (inactive)
